Screening data: PubChem BioAssay, National Center for Advancing Translational Sciences (NCATS)
In the library only some 7.4% were active in any assay of this set; here they are far more common.
SMN2 splice enh – qHTS Assay for Enhancers of SMN2 Splice Variant Expression; Potency, µM (top dose mostly 46.1 µM), for inactives: top-dose activity change, positive = activation, actives largely listed as activators; AID 1458, 2008; HEK293 SMN2-luciferase splicing reporter, luminescence, 30-36 h; hit rate 2.8% among 210,000; also: % of control where 0% means no effect; nearly all actives have a fitted effect of over 55% in size
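HEK293 cells carry an SMN2 […]–luciferase reporter in which exon 7 inclusion puts luciferase in frame. Cells were plated 10-12 h before compound addition, then incubated 30-36 h at 37C. ONE-Glo luminescence was read; sodium butyrate at 4.5 mM final served as control.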
ELG1 genotoxic – qHTS screen for small molecules that induce genotoxicity in human embryonic kidney (HEK293T) cells expressing luciferase-tagged ELG1; HEK293T ELG1-luciferase reporter, luminescence, 16 h; Potency, µM (highest dose often 46 µM), for the others: at the highest dose activity change, positive = activation, usual class: activators; hit rate 1.3% among 330,000; also: % of control where 0% means no effect; nearly all actives have a fitted effect of over 60% in size
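Reporter readout depends on ELG1 protein level, which increases with genetic stress. After 16 hr compound exposure at 37 °C, luciferase activity was quantified using ONE-Glo.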
Rab9 promoter act – qHTS Assay for Rab9 Promoter Activators | Huh7 Rab9 promoter-luciferase reporter, luminescence, 24 h | Potency, µM (doses to about 9.22 µM), for the others: at the highest dose activation, negative = inhibition, hits mostly activators | hit rate 2.8% among 320,000 | AID 485297, 2010; also: % of control where 0% means no effect; nearly all actives have a fitted effect of over 60% in size
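Cells were plated at 1500 per well in reduced-serum medium with 10% FBS and left 2 h. Compound in DMSO was then added for 24 h at 37 °C. Reporter signal was read by luminescence after 10 min with luciferase detection reagent.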
NPC1 prom act – qHTS Assay for NPC1 Promoter Activators. Potency, µM (highest dose often 9.22 µM), inactives show at the top dose activation, most hits filed as activators. hit rate 2.4% among 320,000. Huh7 NPC1 promoter luciferase reporter, 24 h; also: % of control where 0% means no effect; nearly all actives have a fitted effect of over 60% in size
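Readout is luciferase luminescence, reflecting NPC1 promoter activation in stably transfected Huh7 cells after 24 h compound exposure at 37 °C in reduced-serum medium with 10% FBS.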
Luc counter – Counterscreen for Luciferase (Kinase-Glo TM) Inhibition; Luciferin 4-monooxygenase (Photuris pensylvanica), Q27757; hit rate 0.28% among 200,000; Kinase-Glo luciferase, ATP luminescence, 8 min; Potency, µM (highest dose often 38.3 µM), for the others: at the highest dose activity change, negative = inhibition, usual class: inhibitors; also: % is scaled to controls: 0 for no effect and ±100 for the full control effect; nearly all actives have a fitted effect of over 60% in size
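Substrate mix (final 50 mM imidazole pH 7.2, 50 mM KCl, 7 mM MgCl2, 10 uM ATP, 0.01% Tween 20, 0.05% BSA) plus pin-tool compound, then Kinase-Glo detection mix; 8 min ambient, luminescence read.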
FLuc modulator – qHTS profiling assay for firefly luciferase inhibitor/activator using purifed enzyme and Km concentrations of substrates (counterscreen for miR-21 project); hit rate 6.9% among 360,000; purified FLuc, Km substrates, luminescence inhibition; Potency, µM (doses to about 57.5 µM), for inactives: top-dose activity change, negative = inhibition, usual class: inhibitors; AID 588342, 2011; Luciferin 4-monooxygenase (Photinus pyralis), P08659;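 also: plate controls were vehicle for no effect and reference inhibitor for full effect; nearly all actives have a fitted effect of over 55% in size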
Target sequence (P08659 whole entry, looked up): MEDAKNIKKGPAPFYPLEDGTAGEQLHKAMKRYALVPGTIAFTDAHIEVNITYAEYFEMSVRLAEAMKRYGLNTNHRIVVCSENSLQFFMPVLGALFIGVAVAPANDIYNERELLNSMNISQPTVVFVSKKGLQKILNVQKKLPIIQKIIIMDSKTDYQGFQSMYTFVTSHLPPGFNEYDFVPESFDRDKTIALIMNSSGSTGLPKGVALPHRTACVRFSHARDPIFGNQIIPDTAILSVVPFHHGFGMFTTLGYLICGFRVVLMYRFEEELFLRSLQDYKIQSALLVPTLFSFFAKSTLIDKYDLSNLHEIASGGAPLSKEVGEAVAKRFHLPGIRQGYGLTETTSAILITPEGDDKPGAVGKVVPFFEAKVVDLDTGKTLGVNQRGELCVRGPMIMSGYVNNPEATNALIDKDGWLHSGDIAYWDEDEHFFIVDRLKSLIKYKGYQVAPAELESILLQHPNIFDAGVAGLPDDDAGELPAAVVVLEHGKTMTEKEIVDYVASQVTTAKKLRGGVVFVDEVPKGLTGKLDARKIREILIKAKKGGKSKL
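Purified P. pyralis luciferase (10nM final) with 10uM D-luciferin and 10uM ATP (Km levels) in 50mM Tris acetate pH 7.5, 10mM Mg acetate, 0.01% Tween-20, 0.05% BSA; qHTS 6-point titration, ~60 µM downward; luminescence read.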
Starred values were filed as active, the others as inactive; [ ] = remark or other dose. Calls follow the shape of the dose curve; as a rule, active = well fitted curve in the direction sought with a large enough effect; inconclusive = small, poorly fitted or top-dose-only effect, or another doubt; inactive = no such curve, though single readings can be large; an effect the other way counts as inactive or inconclusive. Potency is read from the fitted curve at half-maximal effect.

Screening O=C(Nc1cccc([N+](=O)[O-])c1)c1ccc2c(c1)OCCO2 returned SMN2 splice enh 18µM*, ELG1 genotoxic inconclusive, Rab9 promoter act inconclusive, NPC1 prom act 3.5µM*, Luc counter -4% and FLuc modulator 7.6µM*.
Screening COc1ccccc1NS(=O)(=O)c1ccc(C)c(NC(=O)c2c(C)noc2C)c1 returned ELG1 genotoxic 1%, Rab9 promoter act -4%, NPC1 prom act -5% and FLuc modulator -2%.
`Cc1ccc2c(nc3s/c(=C/c4cccs4)c(=O)n32)c1C` gave SMN2 splice enh inconclusive, ELG1 genotoxic 16µM*, Rab9 promoter act 3.5µM*, NPC1 prom act 29%, Luc counter -7% and FLuc modulator 1.9µM*.
`COc1ccc(-c2nc3ccccc3s2)cc1NC(=O)c1cccc(F)c1` gave FLuc modulator -18%.
`Cc1cc(C)c(Cn2ncn(-c3ccc(Br)cc3)c2=O)c(C)c1` gave SMN2 splice enh -13%, ELG1 genotoxic -4%, Rab9 promoter act 10%, NPC1 prom act -3%, Luc counter 5% and FLuc modulator -3%.
COc1cc(OC)c(N(C)C(=O)c2cc3c(s2)-c2ccccc2OC3)cc1Cl was read as SMN2 splice enh 5% and FLuc modulator 6%.
For O=c1c2ccccc2nc2n1CCC2 the results were SMN2 splice enh -10%, ELG1 genotoxic 3%, Rab9 promoter act 2%, NPC1 prom act 0%, Luc counter 2% and FLuc modulator inconclusive.
For O=c1c2ccccc2oc2nc(-c3ccco3)n(CCc3ccccc3)c(=O)c12 the results were SMN2 splice enh -9%, ELG1 genotoxic 1%, Rab9 promoter act 13%, NPC1 prom act 7%, Luc counter -5% and FLuc modulator 5%.
For CCN(CC)c1ccc(/C=C(/C#N)c2nc3ccccc3[nH]2)c(OC(C)C)c1 the results were SMN2 splice enh -65%, ELG1 genotoxic 17%, Rab9 promoter act inconclusive, NPC1 prom act 21%, Luc counter -4% and FLuc modulator 2.7µM*.
Screening COc1ccc(N/C=C\C(=O)c2ccc3c(c2)OCO3)cc1OC returned SMN2 splice enh 21%, ELG1 genotoxic inconclusive, Rab9 promoter act 25%, NPC1 prom act 27%, Luc counter -4% and FLuc modulator 1.7µM*.
Screening COc1ccc(OC)c(NC(=O)[C@@H]2CCCN2C(=O)c2cccs2)c1 returned SMN2 splice enh 5.6µM*, ELG1 genotoxic 10%, Rab9 promoter act -2%, NPC1 prom act -2%, Luc counter -4% and FLuc modulator 1%.
`CC(Oc1ccc(Cl)cc1Cl)C(=O)Nc1ccncc1` (centres undefined) gave ELG1 genotoxic -12%, Rab9 promoter act -4%, NPC1 prom act -2% and FLuc modulator -2%.
Screening CC(=O)Nc1ccc(S(=O)(=O)Nc2nc3cc4c(cc3nc2Cl)OCCO4)cc1 returned ELG1 genotoxic 2%, Rab9 promoter act -4%, NPC1 prom act 0% and FLuc modulator 19µM*.
COc1cc([N+](=O)[O-])ccc1NC(=S)N1CCOCC1 was read as ELG1 genotoxic 0%, Rab9 promoter act -1%, NPC1 prom act -2% and FLuc modulator 3%.
Screening CCc1nnc2c3ccccc3nc(N3CCN(c4cc(Cl)ccc4C)CC3)n12 returned FLuc modulator -8%.
`Cc1ccc(/C=C2\C(=O)ON=C2c2ccccc2)o1` gave ELG1 genotoxic 1%, Rab9 promoter act -12%, NPC1 prom act 1%, Luc counter 0% and FLuc modulator 1.1µM*.
